# Out of some 5,500 compounds screened, about 2,000 (36%) were called active. Another 18% or so got no clear call; they are omitted. The list shows a part of the results. Values without a mark were called inactive. No stated cut-off is given here; in the data, active means normalized growth mostly below about 0.91 (no sharp cut-off); inconclusive means no clear call, values can overlap the other calls; inactive means mostly above about 0.92.
# Assay: chemical genetic growth profiling, strain panel (AID 1159580);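 further: tested at 20 µM; growth read once vehicle control cultures reached saturation at 30 °C; 1 = growth at the plate median or of vehicle wells; lower values mean less growth of the strain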
# Settings: growth OD
# [1] = S. cerevisiae deletion strains, locus YAL013W, strain DEP1, hits give low values
# [2] = S. cerevisiae deletion strains, locus YBR229C, strain ROT2, hits give low values
# [3] = S. cerevisiae deletion strains, locus YDL101C, strain DUN1, hits give low values
# [4] = S. cerevisiae deletion strains, locus YDL134C, strain PPH21, hits give low values
# [5] = S. cerevisiae deletion strains, locus YDR150W, strain NUM1, hits give low values
# [6] = S. cerevisiae deletion strains, locus YEL061C, strain CIN8, hits give low values
# [7] = S. cerevisiae deletion strains, locus YGR078C, strain PAC10, hits give low values
# [8] = S. cerevisiae deletion strains, locus YHR030C, strain SLT2, hits give low values
# [9] = S. cerevisiae deletion strains, locus YHR087W, strain rtc3, hits give low values
# [10] = S. cerevisiae deletion strains, locus YJR043C, strain POL32, hits give low values
# [11] = S. cerevisiae deletion strains, locus YJR075W, strain HOC1, hits give low values
# [12] = S. cerevisiae deletion strains, locus YLR039C, strain RIC1, hits give low values
# [13] = S. cerevisiae deletion strains, locus YLR058C, strain SHM2 (second series), hits give low values
# [14] = S. cerevisiae deletion strains, locus YLR085C, strain ARP6, hits give low values
# [15] = S. cerevisiae deletion strains, locus YLR262C, strain YPT6, hits give low values
# [16] = S. cerevisiae deletion strains, locus YML094W, strain GIM5, hits give low values
# [17] = S. cerevisiae deletion strains, locus YMR219W, strain ESC1, hits give low values
# [18] = S. cerevisiae deletion strains, locus YMR263W, strain SAP30, hits give low values
# [19] = S. cerevisiae deletion strains, locus YNL128W, strain TEP1, hits give low values
# [20] = S. cerevisiae deletion strains, locus YNL153C, strain GIM3, hits give low values
# [21] = S. cerevisiae deletion strains, locus YNL298W, strain CLA4 (second series), hits give low values
# [22] = S. cerevisiae deletion strains, locus YNL322C, strain KRE1, hits give low values
# [23] = S. cerevisiae deletion strains, locus YNR030W, strain Alg12, hits give low values
# [24] = S. cerevisiae deletion strains, locus YPL055C, strain LGE1, hits give low values
# [25] = S. cerevisiae deletion strains, locus YPL241C, strain CIN2, hits give low values
# [26] = S. cerevisiae deletion strains, locus YPR135W, strain CTF4, hits give low values
# [27] = S. cerevisiae deletion strains, locus YMR307W, strain GAS1, hits give low values
smiles,measurement,setting,value
COc1ccc(N=Cc2ccccc2O)cc1,normalized growth,[1],0.993
same,normalized growth,[2],0.99
same,normalized growth,[3],0.991
same,normalized growth,[4],1.01
same,normalized growth,[5],0.952
same,normalized growth,[6],0.991
same,normalized growth,[7],0.995
same,normalized growth,[8],0.879
same,normalized growth,[9],0.969
same,normalized growth,[10],0.956
same,normalized growth,[11],0.967
same,normalized growth,[12],0.841
same,normalized growth,[13],0.988
same,normalized growth,[14],0.999
same,normalized growth,[15],0.813 (active)
same,normalized growth,[16],0.978
same,normalized growth,[17],0.976
same,normalized growth,[18],0.963
same,normalized growth,[19],0.986
same,normalized growth,[20],1.01
same,normalized growth,[21],0.975
same,normalized growth,[22],0.985
same,normalized growth,[23],0.973
same,normalized growth,"S. cerevisiae deletion strains, locus YOL006C, strain TOP1, hits give low values",0.819
same,normalized growth,[24],0.912
same,normalized growth,[25],0.977
same,normalized growth,[26],0.86
same,normalized growth,"S. cerevisiae strains, strain wild type, hits give low values",0.977
COc1ccc(C=Nc2ccc(O)cc2)cc1,normalized growth,[1],0.999
same,normalized growth,[2],1.01
same,normalized growth,"S. cerevisiae deletion strains, locus YCL061C, strain MRC1, hits give low values",0.979
same,normalized growth,[3],1.03
same,normalized growth,[4],1.03
same,normalized growth,[5],0.975
same,normalized growth,[6],1.05
same,normalized growth,[7],0.996
same,normalized growth,[8],1.04
same,normalized growth,[9],0.998
same,normalized growth,[10],0.99
same,normalized growth,[11],1.04
same,normalized growth,"S. cerevisiae deletion strains, locus YKL190W, strain CNB1, hits give low values",1.02
same,normalized growth,[12],0.936
same,normalized growth,[13],1.02
same,normalized growth,[14],1.03
same,normalized growth,[15],0.931
same,normalized growth,[16],1.01
same,normalized growth,[17],0.996
same,normalized growth,[18],1.02
same,normalized growth,[27],1.15
same,normalized growth,[19],1.02
same,normalized growth,[20],1.01
same,normalized growth,[21],1.04
same,normalized growth,[22],0.994
same,normalized growth,[23],1.01
same,normalized growth,[24],1.04
same,normalized growth,[25],0.987
same,normalized growth,[26],0.995
CCCN(CCC)CCc1c[nH]c2ccc(C(N)=O)cc12,normalized growth,"S. cerevisiae deletion strains, locus YAL040C, strain CLN3, hits give low values",1.07
same,normalized growth,"S. cerevisiae deletion strains, locus YCL061C, strain MRC1 (second series), hits give low values",0.996
same,normalized growth,"S. cerevisiae deletion strains, locus YDR363W, strain ESC2, hits give low values",0.981
same,normalized growth,"S. cerevisiae deletion strains, locus YER002W, strain NOP16, hits give low values",0.991
same,normalized growth,[18],0.988
same,normalized growth,[27],1
same,normalized growth,"S. cerevisiae deletion strains, locus YNL175C, strain NOP13, hits give low values",1.05
same,normalized growth,"S. cerevisiae deletion strains, locus YNL197C, strain WHI3, hits give low values",1.02
same,normalized growth,"S. cerevisiae deletion strains, locus YNL224C, strain SQS1, hits give low values",0.994
same,normalized growth,[22],0.95
same,normalized growth,"S. cerevisiae deletion strains, locus YOR083W, strain WHI5 (second series), hits give low values",1.01
same,normalized growth,[25],0.988
CC(=O)O[C@H]1CC[C@]2(C)C3=CC(=O)[C@@]4(C)C(C[C@@H]5OC6(OCC(C)CC6Br)[C@@H](C)[C@@H]54)C3CC[C@H]2C1 (stereo partly drawn),normalized growth,[1],1.01
same,normalized growth,"S. cerevisiae deletion strains, locus YBR021W, strain FUR4, hits give low values",0.964
same,normalized growth,[2],0.99
same,normalized growth,"S. cerevisiae deletion strains, locus YCL029C, strain bik1, hits give low values",0.994
same,normalized growth,"S. cerevisiae deletion strains, locus YDL035C, strain GPR1, hits give low values",1.01
same,normalized growth,"S. cerevisiae deletion strains, locus YDL074C, strain BRE1, hits give low values",1.01
same,normalized growth,[3],0.989
same,normalized growth,"S. cerevisiae deletion strains, locus YDL185W, strain tfp1, hits give low values",0.988
same,normalized growth,"S. cerevisiae deletion strains, locus YDL192W, strain arf1, hits give low values",0.995
same,normalized growth,"S. cerevisiae deletion strains, locus YDR101C, strain arx1, hits give low values",1.02
same,normalized growth,"S. cerevisiae deletion strains, locus YDR162C, strain NBP2, hits give low values",1.01
same,normalized growth,"S. cerevisiae deletion strains, locus YDR318W, strain mcm21, hits give low values",0.997
same,normalized growth,"S. cerevisiae deletion strains, locus YDR388W, hits give low values",0.994
same,normalized growth,"S. cerevisiae deletion strains, locus YDR502C, strain sam2, hits give low values",0.995
same,normalized growth,"S. cerevisiae deletion strains, locus YER110C, hits give low values",0.986
same,normalized growth,"S. cerevisiae deletion strains, locus YER155C, strain BEM2, hits give low values",0.987
same,normalized growth,"S. cerevisiae deletion strains, locus YER167W, strain BCK2, hits give low values",0.996
same,normalized growth,"S. cerevisiae deletion strains, locus YGL078C, strain dbp3, hits give low values",0.982
same,normalized growth,"S. cerevisiae deletion strains, locus YGL086W, strain mad1, hits give low values",1.01
same,normalized growth,"S. cerevisiae deletion strains, locus YGL248W, strain PDE1, hits give low values",0.995
same,normalized growth,"S. cerevisiae deletion strains, locus YGR135W, strain pre9, hits give low values",0.973
same,normalized growth,"S. cerevisiae deletion strains, locus YGR229C, strain SMI1, hits give low values",1.03
same,normalized growth,"S. cerevisiae deletion strains, locus YGR252W, strain gcn5, hits give low values",0.986
same,normalized growth,[8],0.992
same,normalized growth,"S. cerevisiae deletion strains, locus YHR079C, strain IRE1 (second series), hits give low values",0.984
same,normalized growth,"S. cerevisiae deletion strains, locus YHR094C, strain hxt1, hits give low values",0.973
same,normalized growth,"S. cerevisiae deletion strains, locus YHR129C, strain ARP1, hits give low values",0.995
same,normalized growth,"S. cerevisiae deletion strains, locus YHR200W, strain rpn10, hits give low values",0.984
same,normalized growth,"S. cerevisiae deletion strains, locus YIL066C, strain RNR3, hits give low values",1
same,normalized growth,"S. cerevisiae deletion strains, locus YIL073C, strain SPO22, hits give low values",1.01
same,normalized growth,"S. cerevisiae deletion strains, locus YIL125W, strain kgd1, hits give low values",0.994
same,normalized growth,"S. cerevisiae deletion strains, locus YIR030C, strain dcg1, hits give low values",0.996
same,normalized growth,"S. cerevisiae deletion strains, locus YJL095W, strain BCK1, hits give low values",0.994
same,normalized growth,"S. cerevisiae deletion strains, locus YJL134W, strain LCB3, hits give low values",0.993
same,normalized growth,"S. cerevisiae deletion strains, locus YJL168C, strain set2, hits give low values",0.994
same,normalized growth,"S. cerevisiae deletion strains, locus YJL187C, strain SWE1 (second series), hits give low values",0.981
same,normalized growth,[10],1.02
same,normalized growth,[11],0.995
same,normalized growth,"S. cerevisiae deletion strains, locus YKL009W, strain mrt4, hits give low values",1.01
same,normalized growth,"S. cerevisiae deletion strains, locus YKL068W, hits give low values",0.996
same,normalized growth,"S. cerevisiae deletion strains, locus YKL085W, strain MDH1 (second series), hits give low values",1.13 [resistant] (active)
same,normalized growth,"S. cerevisiae deletion strains, locus YKL085W, strain MDH1, hits give low values",1.13 [resistant] (active)
same,normalized growth,"S. cerevisiae deletion strains, locus YKR001C, strain vps1, hits give low values",0.989
same,normalized growth,[12],0.987
same,normalized growth,"S. cerevisiae deletion strains, locus YLR058C, strain SHM2, hits give low values",0.995
same,normalized growth,"S. cerevisiae deletion strains, locus YLR102C, strain apc9, hits give low values",0.993
same,normalized growth,[15],1.04
same,normalized growth,"S. cerevisiae deletion strains, locus YLR268W, strain sec22, hits give low values",0.995
same,normalized growth,"S. cerevisiae deletion strains, locus YLR330W, strain CHS5, hits give low values",0.997
same,normalized growth,"S. cerevisiae deletion strains, locus YLR371W, strain rom2, hits give low values",0.99
same,normalized growth,"S. cerevisiae deletion strains, locus YLR418C, strain cdc73, hits give low values",0.991
same,normalized growth,"S. cerevisiae deletion strains, locus YML016C, strain PPZ1, hits give low values",0.982
same,normalized growth,"S. cerevisiae deletion strains, locus YML032C, strain rad52, hits give low values",0.995
same,normalized growth,"S. cerevisiae deletion strains, locus YML124C, strain tub3, hits give low values",0.988
same,normalized growth,"S. cerevisiae deletion strains, locus YMR078C, strain ctf18, hits give low values",0.993
same,normalized growth,"S. cerevisiae deletion strains, locus YMR223W, strain ubp8, hits give low values",0.993
same,normalized growth,[27],0.981
same,normalized growth,"S. cerevisiae deletion strains, locus YNL067W, strain RPL9B, hits give low values",0.98
same,normalized growth,[20],0.993
same,normalized growth,"S. cerevisiae deletion strains, locus YNL233W, strain BNI4, hits give low values",1.01
same,normalized growth,"S. cerevisiae deletion strains, locus YNL250W, strain rad50, hits give low values",0.989
same,normalized growth,"S. cerevisiae deletion strains, locus YNL271C, strain bni1, hits give low values",0.993
same,normalized growth,"S. cerevisiae deletion strains, locus YNL298W, strain CLA4, hits give low values",0.99
same,normalized growth,"S. cerevisiae deletion strains, locus YNL307C, strain MCK1, hits give low values",0.993
same,normalized growth,"S. cerevisiae deletion strains, locus YNR052C, strain pop2, hits give low values",0.983
same,normalized growth,"S. cerevisiae deletion strains, locus YOL012C, strain htz1",0.79
same,normalized growth,"S. cerevisiae deletion strains, locus YOL147C, strain pex11, hits give low values",0.997
same,normalized growth,"S. cerevisiae deletion strains, locus YOR061W, strain CKA2, hits give low values",0.992
same,normalized growth,"S. cerevisiae deletion strains, locus YOR069W, strain VPS5, hits give low values",0.992
same,normalized growth,"S. cerevisiae deletion strains, locus YOR136W, strain idh2, hits give low values",0.991
same,normalized growth,"S. cerevisiae deletion strains, locus YOR144C, strain elg1, hits give low values",0.989
same,normalized growth,"S. cerevisiae deletion strains, locus YOR184W, strain ser1, hits give low values",1.01
same,normalized growth,"S. cerevisiae deletion strains, locus YOR316C, strain cot1, hits give low values",0.99
same,normalized growth,[25],0.999
same,normalized growth,"S. cerevisiae deletion strains, locus YPR119W, strain clb2, hits give low values",0.991
same,normalized growth,"S. cerevisiae deletion strains, locus YPR141C, strain kar3, hits give low values",0.99
same,normalized growth,"S. cerevisiae deletion strains, locus YPR163C, strain tif3, hits give low values",0.992
same,normalized growth,"S. cerevisiae deletion strains, locus YPR167C, strain met16, hits give low values",0.992
same,normalized growth,"S. cerevisiae deletion strains, strain wtn01, hits give low values",1.01
